Consider 8 molecules from PubChem BioAssay (Tox21).

Values joined by “and” are separate entries in the source; they are usually repeats but may differ in a detail not shown here. Equal entries are not always repeated. Records with an inconclusive call do not appear. Some structures have more than one record in an assay (separate samples or runs), and their calls can disagree. Active and inactive are the calls of the source. Unless noted, calls come from the whole dose curve; as a rule, active = well fitted curve in the direction sought with a large enough effect in the repeat runs; inconclusive = weak or mixed curves; inactive = no such curve, though single readings can be large; an effect the other way counts as inactive or inconclusive.

The nature of experiment [1]: qHTS assay to identify aromatase inhibitors - cell viability counter screen (AID 743084).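 Note: cells stimulated with testosterone during compound exposure; nearly all actives have a fitted effect of over 55% in size.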
In experiment [2] the target is Aryl hydrocarbon receptor (Homo sapiens) (UniProt P35869). Put plainly: qHTS assay to identify small molecule that activate the aryl hydrocarbon receptor (AhR) signaling pathway (AID 743085).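 For activation: HG2L7.5c1 human HepG2 liver cells with stably integrated DRE-driven firefly reporter; series mostly up to about 70 µM.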 Note: nearly all actives have a fitted effect of over 15% in size. Note: potency is the fitted concentration of half-maximal effect. Put shortly: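 Reporter assay in engineered HepG2 line HG2L7.5c1, whose plasmid carries twenty dioxin responsive elements upstream of firefly luciferase. Treatment lasted 24 h at 37C; ONE-Glo luminescence gauged induction.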
In general terms: qHTS replaces the single test concentration by a dilution series.

The nature of experiment [3]: qHTS assay to identify small molecule that activate the aryl hydrocarbon receptor (AhR) signaling pathway - cell viability counter screen (AID 743086).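 Note: HepG2 liver cells carrying the AhR DRE luciferase reporter; series mostly up to about 70 µM; nearly all actives have a fitted effect of over 45% in size.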 The procedure, abridged: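 HepG2-AhR-luc (HG2L7.5c1) cells, 4000/well, were preincubated 5 h at 37C, exposed to compound in qHTS format for 24 hr at 37C, then given CellTiter-Fluor for 30 min; viability was read as fluorescence in the reporter wells.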

Experiment [4] deals with Peroxisome proliferator-activated receptor gamma (Homo sapiens) (UniProt P37231). Put plainly: qHTS assay to identify small molecule agonists of the peroxisome proliferator-activated receptor gamma (PPARg) signaling pathway (AID 743094; active = well fitted activation curve with a large enough effect in the signal ratio in the repeat runs, not every such curve was filed as active; the % refers to the signal ratio). Put shortly: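 HEK293H PPARg-bla cells, 5 h settle at 37C/5% CO2; compound (DMSO) 17 h, 37C; B/G FRET substrate 1 h RT; fluorescence intensity read-out. qHTS format.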

A short description of experiment [5]: qHTS assay to identify small molecule antagonists of the peroxisome proliferator-activated receptor gamma (PPARg) signaling pathway - cell viability counter screen (AID 743194). Note: nearly all actives have a fitted effect of over 55% in size. Put shortly: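 PPARg-UAS-bla HEK293H cells were plated, rested 5 h at 37 C, then treated with compounds plus rosiglitazone (50 nM final) for 17 h at 37 C; viability was then read by CellTiter-Glo luminescence after 30 min at room temperature.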

Experiment [6] can be described thus: qHTS assay for small molecule agonists of the antioxidant response element (ARE) signaling pathway (AID 743202; active = well fitted activation curve with a large enough effect in the signal ratio in the repeat runs, not every such curve was filed as active; the % refers to the signal ratio). The procedure, abridged: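 Steps: seed ARE-bla HepG2 cells (2,000/well); incubate 5 h at 37 C; add compounds by pin tool; incubate 16 h at 37 C; add FRET substrate; read fluorescence after 2 h at RT.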
A short description of experiment [7]: qHTS assay for small molecule agonists of the antioxidant response element (ARE) signaling pathway - cell viability counter screen (AID 743203; calls by dose curve; note: nearly all actives have a fitted effect of over 55% in size). Put shortly:
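Luminescence read-out (CellTiter-Glo, 30 min at room temperature) measured cell viability in the same wells as the ARE beta-lactamase reporter. HepG2 ARE-bla cells were treated with compounds for 16 hrs at 37C/5% CO2.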

Experiment [8] can be described thus: qHTS assay for small molecule activators of the heat shock response signaling pathway - cell viability counter screen (AID 743209). Note: nearly all actives have a fitted effect of over 50% in size. The procedure, abridged:
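HSE-bla HeLa; 1500 cells/well; overnight 37 C, 5% CO2; compound 5 h 37 C; LiveBLAzer B/G substrate 2.5 h RT; CellTiter-Glo 30 min RT; luminescence.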

A short description of experiment [9]: qHTS assay for small molecule activators of the heat shock response signaling pathway (AID 743210; active = well fitted activation curve with a large enough effect in the signal ratio in the repeat runs, with a control signal flat, not every such curve was filed as active; the % refers to the signal ratio;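 note: HeLa cells with beta-lactamase reporter driven by heat shock elements; series mostly up to about 63 µM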). Put shortly:
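Activation of heat shock element-controlled beta-lactamase expression is measured in HeLa cells by LiveBLAzer FRET fluorescence, with compound exposure lasting 5 h at 37 C and substrate loading 2.5 h at room temperature.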

A short description of experiment [10]: qHTS assay to identify small molecule agonists of the peroxisome proliferator-activated receptor delta (PPARd) signaling pathway - cell viability counter screen (AID 743211). Note: nearly all actives have a fitted effect of over 55% in size. The procedure, abridged:
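Multiplexed format: after the 2 h room-temperature LiveBLAzer B/G FRET step, CellTiter-Glo was added to the same wells. Luminescence after 30 min gave cell viability; compound exposure was 17 h at 37C.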

The target of experiment [11] is Peroxisome proliferator-activated receptor delta (Homo sapiens) (UniProt Q03181). Put plainly: qHTS assay to identify small molecule agonists of the peroxisome proliferator-activated receptor delta (PPARd) signaling pathway (AID 743212; calls by dose curve). The procedure, abridged: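 Cells expressing a UAS-driven beta-lactamase reporter (PPARd-bla HEK293H) were given test compounds after a 5 h settle and kept at 37 C. Reporter activity was then measured as FRET fluorescence using LiveBLAzer B/G substrate.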

Experiment [12] can be described thus: qHTS assay to identify small molecule antagonists of the peroxisome proliferator-activated receptor delta (PPARd) signaling pathway - cell viability counter screen (AID 743213). Note: nearly all actives have a fitted effect of over 50% in size. Put shortly: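 PPARd-bla HEK293H cells (3000/well) got compound plus 300 nM L165041 agonist for 17 h at 37 C. Viability in the same wells came from CellTiter-Glo luminescence after 30 min at room temperature.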

Experiment [13] has as its target Peroxisome proliferator-activated receptor delta (Homo sapiens) (UniProt Q03181). In words: qHTS assay to identify small molecule antagonists of the peroxisome proliferator-activated receptor delta (PPARd) signaling pathway (AID 743215; active = well fitted inhibition curve with a large enough effect in the signal ratio in the repeat runs, not every such curve was filed as active; the % refers to the signal ratio;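 note: cells stimulated with agonist L165041 at 300 nM final during compound exposure; series mostly up to about 62 µM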). The procedure, abridged:
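HEK293H GeneBLAzer PPARd UAS-bla reporter cells; cpd + L165041 300 nM final, 17 h 37 C; LiveBLAzer B/G FRET substrate 2 h RT; fluorescence intensity read-out. Antagonist mode.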

Experiment [14] is described as follows: qHTS assay to identify small molecule agonists of the farnesoid-X-receptor (FXR) signaling pathway - cell viability counter screen (AID 743218). Note: nearly all actives have a fitted effect of over 45% in size. The procedure, abridged:
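Luminescence from CellTiter-Glo, read after 30 min at RT, reports viability of GeneBLAzer FXR-UAS-bla HEK 293T cells treated 16 h with compounds in the wells used for the beta-lactamase reporter.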

The nature of experiment [15]: qHTS assay to identify small molecule antagonists of the farnesoid-X-receptor (FXR) signaling pathway - cell viability counter screen (AID 743221; active = well fitted cell-killing curve with a large enough effect in the repeat runs, not every such curve was filed as active; note: nearly all actives have a fitted effect of over 50% in size). The procedure, abridged: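 CellTiter-Glo, 30 min RT, luminescence; same wells as the LiveBLAzer FRET read. Cells: FXR-UAS-bla HEK 293T. Treatment: compound with chenodeoxycholic acid 50 uM final, 16 h at 37 C.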
The target of experiment [16] is Vitamin D3 receptor (Homo sapiens) (UniProt P11473). Put plainly: qHTS assay to identify small molecule agonists of the vitamin D receptor (VDR) signaling pathway (AID 743222; calls by dose curve). The procedure, abridged: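 Beta-lactamase reporter readout (LiveBLAzer B/G FRET, 2 h RT) in VDR-bla cells after 16 h compound treatment at 37C, 5% CO2; cells pre-incubated 4 h before pin transfer of DMSO solutions.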

Experiment [17] shares this target. In words: qHTS assay to identify small molecule antagonists of the vitamin D receptor (VDR) signaling pathway (AID 743223; active = well fitted inhibition curve with a large enough effect in the signal ratio in the repeat runs, not every such curve was filed as active; the % refers to the signal ratio). Put shortly: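 After VDR-bla cells are plated and left 4 h at 37C, DMSO-dissolved compounds and 3 nM (final) calcitriol agonist are added. Incubation continues 16 h at 37C; FRET beta-lactamase substrate then develops 2 h at room temperature.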

The target of experiment [18] is Bile acid receptor (Homo sapiens) (UniProt Q96RI1). Put plainly: qHTS assay to identify small molecule antagonists of the farnesoid-X-receptor (FXR) signaling pathway (AID 743217; active = well fitted inhibition curve with a large enough effect in the signal ratio in the repeat runs, not every such curve was filed as active; the % refers to the signal ratio). The procedure, abridged: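 Read-out: beta-lactamase FRET fluorescence (LiveBLAzer B/G substrate, 2 h, room temperature) in GeneBLAzer FXR-UAS-bla HEK 293T cells. Compounds were co-dosed with 50 uM chenodeoxycholic acid (final) and incubated 16 h at 37 °C.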

Experiment [19] has the same target. In words: qHTS assay to identify small molecule agonists of the farnesoid-X-receptor (FXR) signaling pathway (AID 743220; active = well fitted activation curve with a large enough effect in the signal ratio in the repeat runs, not every such curve was filed as active; the % refers to the signal ratio). Put shortly:
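FXR-UAS-bla HEK 293T cells carrying a UAS-driven beta-lactamase reporter were plated for 5 h at 37C/5% CO2, then exposed to DMSO-dissolved Tox21 10K compounds for 16 h at 37C. A LiveBLAzer B/G FRET substrate was loaded for 2 h at room temperature before fluorescence reading.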

Sequence of Peroxisome proliferator-activated receptor delta (Homo sapiens) (Q03181 whole entry, looked up): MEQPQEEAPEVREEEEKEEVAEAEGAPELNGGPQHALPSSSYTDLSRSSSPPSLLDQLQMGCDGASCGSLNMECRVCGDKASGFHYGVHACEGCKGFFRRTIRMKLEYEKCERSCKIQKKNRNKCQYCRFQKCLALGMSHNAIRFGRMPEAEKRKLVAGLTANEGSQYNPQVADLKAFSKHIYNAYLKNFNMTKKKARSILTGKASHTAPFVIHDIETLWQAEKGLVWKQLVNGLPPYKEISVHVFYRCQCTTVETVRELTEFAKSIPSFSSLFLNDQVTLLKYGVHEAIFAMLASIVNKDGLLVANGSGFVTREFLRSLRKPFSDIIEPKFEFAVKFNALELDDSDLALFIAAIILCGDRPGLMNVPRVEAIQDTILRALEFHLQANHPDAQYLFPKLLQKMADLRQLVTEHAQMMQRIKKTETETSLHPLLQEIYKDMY
Sequence of Vitamin D3 receptor (Homo sapiens) (P11473 whole entry, looked up): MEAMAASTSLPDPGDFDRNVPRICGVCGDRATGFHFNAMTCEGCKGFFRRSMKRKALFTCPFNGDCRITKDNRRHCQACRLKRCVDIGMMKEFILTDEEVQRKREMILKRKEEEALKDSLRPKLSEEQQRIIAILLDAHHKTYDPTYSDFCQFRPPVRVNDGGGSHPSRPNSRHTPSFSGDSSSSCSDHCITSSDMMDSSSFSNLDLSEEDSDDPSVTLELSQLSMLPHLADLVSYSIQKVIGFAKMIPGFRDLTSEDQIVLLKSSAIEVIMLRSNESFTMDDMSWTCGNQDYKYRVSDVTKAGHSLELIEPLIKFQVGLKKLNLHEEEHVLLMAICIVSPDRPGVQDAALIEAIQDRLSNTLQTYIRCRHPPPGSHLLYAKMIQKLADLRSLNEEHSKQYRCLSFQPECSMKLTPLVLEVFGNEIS
Sequence of Bile acid receptor (Homo sapiens) (Q96RI1 whole entry, looked up): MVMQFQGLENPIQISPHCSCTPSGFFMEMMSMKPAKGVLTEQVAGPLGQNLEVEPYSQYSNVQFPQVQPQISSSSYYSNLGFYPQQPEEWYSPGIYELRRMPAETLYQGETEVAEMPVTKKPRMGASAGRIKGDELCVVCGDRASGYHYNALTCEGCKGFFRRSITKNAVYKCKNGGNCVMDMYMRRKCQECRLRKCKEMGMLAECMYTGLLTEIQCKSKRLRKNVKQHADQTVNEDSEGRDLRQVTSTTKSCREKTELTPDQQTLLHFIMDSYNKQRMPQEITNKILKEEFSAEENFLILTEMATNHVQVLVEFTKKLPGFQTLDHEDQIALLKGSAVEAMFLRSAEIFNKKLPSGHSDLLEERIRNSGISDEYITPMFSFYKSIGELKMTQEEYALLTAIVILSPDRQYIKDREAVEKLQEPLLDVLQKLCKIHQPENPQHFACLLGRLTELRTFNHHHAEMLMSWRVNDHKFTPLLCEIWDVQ
Sequence of Peroxisome proliferator-activated receptor gamma (Homo sapiens) (P37231 whole entry, looked up): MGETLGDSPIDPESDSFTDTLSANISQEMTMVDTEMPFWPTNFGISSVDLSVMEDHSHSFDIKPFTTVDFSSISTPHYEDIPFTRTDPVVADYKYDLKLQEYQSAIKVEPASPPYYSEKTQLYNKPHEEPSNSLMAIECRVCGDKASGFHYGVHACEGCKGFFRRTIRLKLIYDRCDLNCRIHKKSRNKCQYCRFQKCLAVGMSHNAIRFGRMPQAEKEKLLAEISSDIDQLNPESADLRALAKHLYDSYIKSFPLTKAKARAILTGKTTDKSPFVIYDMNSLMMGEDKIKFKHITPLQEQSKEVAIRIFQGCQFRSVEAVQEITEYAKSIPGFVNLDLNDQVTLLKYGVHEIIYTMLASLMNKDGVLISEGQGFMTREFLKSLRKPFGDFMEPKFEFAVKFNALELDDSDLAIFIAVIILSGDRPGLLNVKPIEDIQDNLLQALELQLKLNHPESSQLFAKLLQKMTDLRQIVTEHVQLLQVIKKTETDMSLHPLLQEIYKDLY
Sequence of Aryl hydrocarbon receptor (Homo sapiens) (P35869 whole entry, looked up): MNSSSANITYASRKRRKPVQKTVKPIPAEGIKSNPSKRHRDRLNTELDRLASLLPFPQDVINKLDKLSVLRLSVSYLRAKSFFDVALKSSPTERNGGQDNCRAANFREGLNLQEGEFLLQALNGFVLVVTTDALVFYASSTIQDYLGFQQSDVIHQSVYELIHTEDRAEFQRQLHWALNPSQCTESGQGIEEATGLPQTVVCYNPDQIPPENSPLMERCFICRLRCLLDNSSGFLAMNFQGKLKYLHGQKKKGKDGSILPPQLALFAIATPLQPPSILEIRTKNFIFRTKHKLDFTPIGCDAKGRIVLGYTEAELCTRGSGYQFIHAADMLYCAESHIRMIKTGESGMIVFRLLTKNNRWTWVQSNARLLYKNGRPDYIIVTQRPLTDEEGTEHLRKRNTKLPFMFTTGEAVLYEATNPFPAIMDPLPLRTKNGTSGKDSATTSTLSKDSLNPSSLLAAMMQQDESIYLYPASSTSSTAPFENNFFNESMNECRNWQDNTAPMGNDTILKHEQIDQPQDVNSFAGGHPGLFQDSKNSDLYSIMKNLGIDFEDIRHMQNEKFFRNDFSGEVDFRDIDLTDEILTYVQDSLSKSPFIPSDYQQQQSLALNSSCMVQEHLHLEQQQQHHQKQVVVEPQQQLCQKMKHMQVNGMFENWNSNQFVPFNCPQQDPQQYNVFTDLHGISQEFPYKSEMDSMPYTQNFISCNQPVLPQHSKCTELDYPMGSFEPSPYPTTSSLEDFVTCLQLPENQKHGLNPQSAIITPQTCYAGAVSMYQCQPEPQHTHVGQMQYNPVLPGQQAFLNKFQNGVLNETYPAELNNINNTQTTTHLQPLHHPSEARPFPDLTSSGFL

In the case of `C=CCNC(N)=S`, the Potency entry in experiment [1], in [2], in experiment [6], in [9], in [13] and in experiment [14] was “inactive” each time. Also, in experiment [15], the Potency entry is “inactive”. Moreover, the outcome in [3], in [4], in experiment [5], in experiment [7], in experiment [8] and in [10] was inactive. Also, the result in [11], in [12], in [16] and in experiment [17] was inactive.
Consider `O=c1[nH]c(=O)n([C@H]2CCCO2)cc1F`, for which the Potency entry in experiment [1], in [2], in experiment [6], in [9], in [13] and in experiment [14] was “inactive” throughout. Moreover, the Potency entry in experiment [15] is “inactive”. Moreover, the result in experiment [3], in experiment [4], in experiment [5], in experiment [7], in experiment [8] and in [10] was inactive. The result in experiment [11] and in [12] was inactive.
For `O=C(O)CC(C(=O)O)C(CC(=O)O)C(=O)O` (stereo unspecified), the Potency result in experiment [1], in experiment [2], in experiment [6], in experiment [9], in [13] and in experiment [14] was “inactive” in each case. Besides, the Potency result in experiment [15] was “inactive”. Moreover, the outcome in experiment [3], in experiment [4], in experiment [5], in [7], in experiment [8] and in [10] was inactive. Also, the molecule was called inactive in experiment [11], in experiment [12], in [18], in [19], in [16] and in experiment [17].
For `O=C(O)[C@H](O)[C@@H](O)[C@H](O)[C@H](O)CO`, the Potency result in experiment [1], in [2], in [6], in experiment [9], in [13] and in [14] was “inactive” in each case. Moreover, in experiment [15], the Potency result was “inactive”. The molecule was classed as inactive in [3], in experiment [4], in experiment [5], in experiment [7], in experiment [8] and in experiment [10]. Also, the molecule was called inactive in experiment [11], in experiment [16] and in experiment [17].
As for `CCCCCOC(C)=O`, the Potency entry in experiment [1], in [2], in [6], in [9], in [13] and in experiment [14] was “inactive” throughout. Besides, in experiment [15], the Potency entry was “inactive”. Further, the molecule was classed as inactive in experiment [3], in experiment [4], in [5], in experiment [7], in experiment [8] and in experiment [10]. Moreover, the outcome in experiment [11], in experiment [12], in [18], in [19], in experiment [16] and in [17] was inactive.
Take `c1ccc2scnc2c1`: the Potency result in [1], in [6], in experiment [9] and in [14] was “inactive” throughout. For the same molecule, the Potency result in experiment [2] is “inactive and 19.3 µM (active)”. Besides, the result in experiment [3], in experiment [4], in experiment [5], in experiment [7], in experiment [8] and in experiment [10] was inactive. The outcome in experiment [11], in [16] and in experiment [17] was inactive.
For the molecule `Cc1occc(=O)c1O`, the Potency result in experiment [1], in experiment [2], in experiment [6], in experiment [9], in experiment [14] and in [15] was “inactive” each time. The molecule was classed as inactive in experiment [3], in experiment [4], in experiment [5], in experiment [7], in experiment [8] and in experiment [10]. The result in [16] and in [17] was inactive.
In the case of `CCCCCCOCCO`, the Potency entry in experiment [1], in experiment [2], in [6], in experiment [9], in experiment [13] and in experiment [14] was “inactive” in each case. Further, the Potency entry in experiment [15] was “inactive”. In addition, the result in [3], in [4], in [5], in [7], in [8] and in experiment [10] was inactive. The outcome in experiment [11], in experiment [12], in [16] and in [17] was inactive.
